Pf Dd2 growth: P. falciparum Dd2 growth inhibition; SYBR Green, 72 h; hits give low values; activity change, % at 10 µM; 94,000 compounds, 2.3% hits; AID 1159554; in the data active = activity change below about -80%; inconclusive = no clear call, values can overlap the other calls
C diff HTS: blocks growth of Clostridium difficile; Clostridium difficile clinical isolate growth, OD600, 24 h; hits give low values; growth activity, negative = inhibition, % at 16 µg/mL (by protocol); 86,000 compounds, 0.25% hits;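 active = mean growth activity at or below -80% and every replicate also at or below -80%; inconclusive = mean at or below -80% but some replicate above -80%; inactive = mean growth activity above -80%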;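 note: 0% = DMSO wells and -100% = levofloxacin 16 µg/mL wells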
Starred values were filed as active, the others as inactive; ? = inconclusive; . = no result shown. Shown are actives, neighbours in structure and some others; about 2.4% of the full set was active somewhere.

SMILES | Pf Dd2 growth | C diff HTS
C[C@H]1CN([C@@H](C)CO)C(=O)c2c(c3ccccc3n2C)-c2ccccc2CO[C@H]1CN(C)S(=O)(=O)c1ccc(Cl)cc1 | -86.1* | .
COc1cc(CN2CC3(CCN(S(=O)(=O)c4cccc(F)c4)CC3)c3c([nH]c4cc(OC)ccc34)[C@H]2CO)cc(OC)c1 | -29.8 | 0.9
C[C@H]1CN([C@@H](C)CO)C(=O)c2ccccc2-c2ccccc2CO[C@H]1CN(C)Cc1ccc(C(F)(F)F)cc1 | -92.1* | 6.6
CCCNC(=O)C[C@H]1CC[C@@H]2[C@H](COC[C@@H](O)CN2C(=O)Nc2ccc(Cl)c(Cl)c2)O1 | -28.2 | 36.9
CC(=O)Nc1ccc2c(c1)C(=O)N(C)[C@H]1CC[C@@H](CC(=O)NC3CCCCC3)O[C@@H]1CO2 | -16.9 | -1.7
COCC#Cc1ccc2c(c1)O[C@@H](CN(C)S(=O)(=O)c1ccc(F)cc1)[C@@H](C)CN([C@H](C)CO)S2(=O)=O | -36.9 | .
C[C@@H]1CCCCO[C@H](CN(C)Cc2ccc3c(c2)OCO3)[C@@H](C)CN([C@H](C)CO)C(=O)c2cc(NC(=O)Nc3cccc4ccccc34)ccc2O1 | 16.2 | .
C[C@H](CO)N1C[C@H](C)[C@@H](CN(C)C(=O)Nc2ccc3c(c2)OCO3)Oc2ccc(NC(=O)Nc3ccccc3)cc2CC1=O | -83.3* | 5.3
C[C@@H]1CN([C@H](C)CO)C(=O)c2cc(NS(=O)(=O)c3ccccc3)ccc2O[C@H]1CN(C)S(C)(=O)=O | 17.7 | 0.5
O=C(C[C@H]1CC[C@H]2[C@@H](COC[C@H](O)CN2C(=O)Nc2ccc(Cl)c(Cl)c2)O1)NCc1ccc(F)cc1 | -33.7 | -93.7*
C[C@@H]1CN([C@H](C)CO)C(=O)c2cc(NC(=O)CCCN(C)C)ccc2O[C@@H](C)CCCCO[C@H]1CN(C)Cc1ccc(C(F)(F)F)cc1 | -85.9* | 5.3
COc1ccc(NC(=O)N(C)C[C@H]2Oc3c(NC(=O)CCCCCC(=O)Nc4ccccc4N)cccc3C(=O)N([C@H](C)CO)C[C@@H]2C)cc1 | -27.8 | 2.0
C/C=C/c1ccc([C@H]2[C@@H](CO)N(C(=O)NC3CCCC3)[C@H]2C#N)cc1 | 18.4 | -0.5
C[C@@H]1CCCCO[C@H](CN(C)C(=O)Nc2ccc(F)cc2)[C@@H](C)CN([C@@H](C)CO)C(=O)c2cc(NS(=O)(=O)c3ccc(Cl)cc3)ccc2O1 | -86.7* | .
COc1ccc2c3c(n(C)c2c1)[C@@H](CO)N(CC1CC1)CC31CN(C(=O)c2ccc3c(c2)OCO3)C1 | -74.1 | 3.4
C[C@@H]1CCCCO[C@H](CN(C)C(=O)Nc2ccc(F)cc2)[C@H](C)CN([C@H](C)CO)C(=O)c2cc(NS(=O)(=O)c3ccc(F)cc3)ccc2O1 | -87.1* | 1.4
COc1ccc(CN2CC3(CN(C(=O)Cc4ccccc4)C3)c3c([nH]c4cc(OC)ccc34)[C@H]2CO)cc1 | -88.6* | -3.1
Cc1ccc(S(=O)(=O)N(C)C[C@H]2OCCCC[C@H](C)Oc3ccc(NS(=O)(=O)c4cccs4)cc3C(=O)N([C@@H](C)CO)C[C@H]2C)cc1 | -85.0* | .
O=C(C1CCC1)N1CC[C@@H]2[C@@H](CO)Nc3ccc(-c4cccc(F)c4)cc3[C@@H]21 | 26.8 | -9.7
Cc1ccccc1-c1ccc(C2[C@H]3CNC[C@@H]2N3Cc2ccc3c(c2)OCO3)cc1 (some centres not stated) | 4.1 | -0.2
COc1ccc(NC(=O)N(C)C[C@H]2OCCCC[C@H](C)Oc3ccc(NS(=O)(=O)c4c(C)noc4C)cc3C(=O)N([C@@H](C)CO)C[C@H]2C)cc1 | -42.7 | -0.9
Cc1ccc(S(=O)(=O)N(C)C[C@H]2Oc3ccc(NC(=O)Nc4ccc(C(F)(F)F)cc4)cc3C(=O)N([C@H](C)CO)C[C@@H]2C)cc1 | -45.4 | 1.1
O=C(C[C@@H]1CC[C@@H]2[C@H](COC[C@H](O)CN2CCc2ccccc2)O1)NCc1ccc(Oc2ccccc2)cc1 | -17.4 | .
COc1ccc(S(=O)(=O)N(C)C[C@@H]2OCCCC[C@@H](C)Oc3ccc(NC(=O)Nc4cccc5ccccc45)cc3C(=O)N([C@H](C)CO)C[C@H]2C)cc1 | -69.2 | 3.2
C[C@H](CO)N1C[C@H](C)[C@H](CN(C)C(=O)Nc2ccc(F)cc2)Oc2c(NC(=O)Nc3cccc4ccccc34)cccc2C1=O | -76.6 | -5.7
SMILES | Pf Dd2 growth | C diff HTS
C[C@H](CO)N1C[C@H](C)[C@@H](CN(C)C(=O)Nc2cccc3ccccc23)Oc2ccc(NC(=O)Nc3cccc4ccccc34)cc2CC1=O | -89.2* | 1.4
CCCNC(=O)N1CC2(C1)CN(S(C)(=O)=O)[C@@H](CO)c1c2c2ccc(OC)cc2n1C | 43.1 | -10.3
C[C@@H]1CN([C@H](C)CO)C(=O)c2cc(NC(=O)Nc3cccc4ccccc34)ccc2O[C@@H](C)CCCCO[C@@H]1CN(C)S(=O)(=O)c1cccs1 | -88.4* | .
COc1ccc2c3c(n(C)c2c1)[C@H](CO)N(CC1CC1)CC31CN(C(=O)Nc2c(C)noc2C)C1 | -10.0 | -1.2
CO[C@H]1CN(C)C(=O)c2cc(NC(=O)c3ccc(Oc4ccccc4)cc3)ccc2OC[C@@H](C)NC[C@@H]1C | -90.0* | -6.4
C/C=C/c1ccc2c(c1)[C@@H]1[C@@H](CCN1S(=O)(=O)c1ccc(C)cc1)[C@@H](CO)N2 | -40.9 | -1.4
Cc1noc(C)c1NC(=O)N[C@@H]1C=C[C@@H](CC(=O)N2CCCCC2)O[C@H]1CO | 35.3 | 4.5
COc1ccc(S(=O)(=O)N(C)C[C@@H]2OCCCC[C@H](C)Oc3ccc(NC(=O)Nc4ccc(C(F)(F)F)cc4)cc3C(=O)N([C@H](C)CO)C[C@H]2C)cc1 | -82.9* | -0.1
CO[C@@H]1CN(C)C(=O)c2ccc(NS(C)(=O)=O)cc2OC[C@H](C)N(C(=O)c2ccc3c(c2)OCO3)C[C@H]1C | 9.5 | -1.1
C[C@H](CO)N1C[C@H](C)[C@@H](CN(C)C(=O)c2ccccc2F)Oc2ncc(C#Cc3cccc(F)c3)cc2C1=O | -86.8* | 0.1
C[C@H](CO)N1C[C@H](C)[C@@H](CN(C)C)Oc2ccc(NC(=O)c3ccncc3)cc2CC1=O | 6.2 | -1.3
COc1ccccc1C(=O)Nc1ccc2c(c1)OC[C@H](C)N(C)C[C@H](C)[C@H](OC)CN(C)C2=O | -15.6 | .
COc1ccc2c3c([nH]c2c1)[C@H](CO)N(C(=O)c1cccnc1)CC31CN(Cc2cccnc2)C1 | 17.1 | 7.3
COc1ccc(S(=O)(=O)N(C)C[C@@H]2OCCCC[C@H](C)Oc3ccc(NC(=O)Nc4ccc5c(c4)OCO5)cc3C(=O)N([C@H](C)CO)C[C@H]2C)cc1 | -82.0* | 0.4
C[C@@H]1CN([C@H](C)CO)C(=O)c2cc(Br)cnc2O[C@H]1CN(C)S(=O)(=O)c1ccc(F)cc1 | 17.0 | 1.4

Bioassay records as filed in PubChem BioAssay.
